Assay results: PubChem BioAssay (NCI)
This is part of a sample that, as a whole, favours compounds with a hit. Of some 79,000 tested, about 15% had one in any assay. Calls of active or inactive are those of the source. No stated cut-off is given here; in the data, active means growth inhibition above about 70%; inactive means the rest.

Experiments:
[1] = NCI Yeast Anticancer Drug Screen. Data for the rad52 strain (AID 147);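 further: 0% = growth of vehicle-treated control cultures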; settings: S. cerevisiae rad52 mutant growth inhibition, hits give high values
In short: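 The repair-mutant yeast strain was incubated with compounds, then growth was read and inhibition derived relative to vehicle.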

[2] = NCI Yeast Anticancer Drug Screen. Data for the wt1 strain (AID 149);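 further: 0% = growth of vehicle-treated wt1 cultures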; settings: S. cerevisiae wt1 strain (SPY 50644) growth inhibition, hits give high values
In short: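 The wt1 strain was treated with compounds, and growth was compared with vehicle-treated cultures to give inhibition.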

[3] = NCI Yeast Anticancer Drug Screen. Data for the rad50EPP+ strain (AID 151);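 further: 0% = growth of vehicle-treated control cultures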; settings: S. cerevisiae rad50 mutant strain, hits give high values
In short: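 Vehicle-normalised growth inhibition; rad50EPP+ yeast strain, altered in DNA damage repair, compound-treated.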

[4] = NCI Yeast Anticancer Drug Screen. Data for the mgt1 strain (AID 153); settings: S. cerevisiae mgt1 mutant growth inhibition, hits give high values
In short: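 Vehicle-normalized growth inhibition is determined in mgt1 yeast, a strain selected for a defined alteration in DNA repair or cell cycle control.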

[5] = NCI Yeast Anticancer Drug Screen. Data for the rad50 strain (AID 155);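 further: 0% = growth of vehicle-only cultures of the same strain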; settings: S. cerevisiae rad50 strain growth inhibition, hits give high values
In short: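 Cells are treated with compound, grown, and their growth is then scored against vehicle-only cultures of the same repair-deficient yeast strain.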

[6] = NCI Yeast Anticancer Drug Screen. Data for the mec2-1 strain (AID 157); settings: S. cerevisiae mec2-1 strain, hits give high values
In short: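 Mutant yeast (mec2-1) grown with compound; growth inhibition relative to vehicle control reported.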

[7] = NCI Yeast Anticancer Drug Screen. Data for the sgs1 mgt1 strain (AID 161);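 further: 0% = growth of cultures given vehicle only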; settings: S. cerevisiae sgs1 mgt1 strain, hits give high values
In short: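 Percent growth inhibition was derived by comparing compound-exposed mutant yeast with vehicle-exposed cultures. The strain carries alterations in DNA damage repair.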

[8] = NCI Yeast Anticancer Drug Screen. Data for the CLN2oe strain (AID 163);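 further: 0% = growth of vehicle-only control cultures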; settings: S. cerevisiae CLN2oe strain, hits give high values
In short: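 Compounds are applied to yeast harbouring a defined cell-cycle control change; reduced growth compared with vehicle-treated controls gives the value.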

[9] = NCI Yeast Anticancer Drug Screen. Data for the cln2 rad14 strain (AID 165);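 further: 0% = growth equal to vehicle treated cultures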; settings: S. cerevisiae cln2 rad14 strain, hits give high values
In short: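 Readout is yeast growth inhibition versus vehicle-treated controls, using a strain with cln2 and rad14 alterations exposed to compound.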

[10] = NCI Yeast Anticancer Drug Screen. Data for the bub3 strain (AID 167); settings: S. cerevisiae bub3 mutant strain, hits give high values
In short: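 Part of a panel of yeast mutants defective in DNA damage repair or cell cycle regulation. Each strain is grown with compound, and inhibition is calculated relative to solvent-treated cultures.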

[11] = NCI Yeast Anticancer Drug Screen. Data for the wt2 strain (AID 169);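 further: 0% = growth of vehicle-treated yeast cultures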; settings: S. cerevisiae wt2 strain growth inhibition, hits give high values
In short: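 Against vehicle-treated controls, the growth of yeast exposed to each compound was compared, and the inhibition was recorded.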

[12] = NCI Yeast Anticancer Drug Screen. Data for the mlh1 strain (AID 171);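 further: 0% = growth of vehicle-treated control cultures of the same strain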; settings: S. cerevisiae mlh1 strain growth inhibition, hits give high values
In short: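 Measured: yeast growth. Reference: vehicle-treated controls. Organism: strain with a defined alteration affecting DNA damage repair or cell cycle control, treated with compound.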

[13] = NCI Yeast Anticancer Drug Screen. Data for the sgs1 strain (AID 173);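 further: 0% = growth of vehicle-only control cultures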; settings: S. cerevisiae sgs1 mutant, hits give high values
In short: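 Each compound was added to cultures of the altered yeast strain. Growth was recorded, and inhibition was derived by comparison with vehicle controls.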

[14] = NCI Yeast Anticancer Drug Screen. Data for the mlh1 rad18 strain (AID 175); settings: S. cerevisiae mlh1 rad18 strain growth inhibition, hits give high values
In short: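 Genetically defined yeast (DNA repair-deficient) exposed to compounds; growth inhibition determined relative to vehicle.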

[15] = NCI Yeast Anticancer Drug Screen. Data for the rad18 strain (AID 177); settings: S. cerevisiae rad18 mutant growth inhibition, hits give high values
In short: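 Vehicle-treated cultures served as the baseline for scoring compound-induced growth inhibition in DNA-repair-mutant yeast.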

[16] = NCI Yeast Anticancer Drug Screen. Data for the rad14 strain (AID 159);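 further: 0% = growth of vehicle-treated control cultures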; settings: S. cerevisiae rad14 strain growth inhibition, hits give high values
In short: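 Readout: yeast growth inhibition, referenced to vehicle-only cultures. Strain bears a defined alteration in DNA damage repair.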

[17] = at 5.0 µM (retest, dose inferred, filed as 0.5)
[18] = at 50.0 µM (retest, dose inferred, filed as 5.0)

Measured: growth inhibition

CN(C)c1ccc(C2CC(C)(O)Oc3cc4c(cc32)OCO4)cc1 (stereo not drawn)
inactive: [1]; at 1.2 µM -1% | [1]; at 3.7 µM -1% | [1]; at 11.0 µM 10% | [1]; at 33.0 µM 28% | [2]; at 1.2 µM 0% | [2]; at 3.7 µM 5% | [2]; at 11.0 µM 1% | [2]; at 33.0 µM 1% | [2]; at 100.0 µM 7% | [3]; at 1.2 µM 2% | [3]; at 3.7 µM 4% | [3]; at 11.0 µM 20% | [3]; at 33.0 µM 36% | [3]; at 100.0 µM 59% | [4]; at 1.2 µM -2% | [4]; at 3.7 µM -3% | [4]; at 11.0 µM 0% | [4]; at 33.0 µM 4% | [4]; at 100.0 µM 48% | [5]; at 1.2 µM -1% | [5]; at 3.7 µM -2% | [5]; [17] 10% | [5]; at 11.0 µM 5% | [5]; at 33.0 µM 12% | [5]; at 50.0 µM 24.6% | [5]; at 100.0 µM 40% | [6]; at 1.2 µM -6% | [6]; at 3.7 µM 0% | [6]; [17] -20% | [6]; at 11.0 µM 2% | [6]; at 33.0 µM 4% | [6]; [18] 12% | [6]; at 50.0 µM 14.3% | [6]; at 100.0 µM 29% | [7]; [17] 2% | [7]; at 50.0 µM 34.7% | [8]; at 1.2 µM -5% | [8]; at 3.7 µM -16% | [8]; at 11.0 µM 4% | [8]; at 33.0 µM -3% | [8]; at 100.0 µM 16% | [9]; [17] 1% | [9]; [18] 37% | [9]; at 50.0 µM 21.3% | [10]; at 1.2 µM -5% | [10]; at 3.7 µM -3% | [10]; [17] 18% | [10]; at 11.0 µM 3% | [10]; at 33.0 µM 10% | [10]; at 50.0 µM 27.9% | [10]; at 100.0 µM 16% | [11]; at 1.2 µM -1% | [11]; at 3.7 µM -2% | [11]; at 11.0 µM -1% | [11]; at 33.0 µM 7% | [11]; at 100.0 µM 46% | [12]; at 1.2 µM -3% | [12]; at 3.7 µM 0% | [12]; at 11.0 µM 2% | [12]; at 33.0 µM 11% | [12]; at 100.0 µM 41% | [13]; at 1.2 µM -1% | [13]; at 3.7 µM 7% | [13]; at 11.0 µM 23% | [13]; at 33.0 µM 55% | [14]; [17] 23% | [14]; at 50.0 µM 43.5% | [15]; at 1.2 µM 24% | [15]; at 3.7 µM 57%
active: [1]; at 100.0 µM 70% | [5]; [18] 77% | [7]; [18] 83% | [10]; [18] 79% | [13]; at 100.0 µM 87% | [14]; [18] 93% | [15]; at 11.0 µM 89% | [15]; at 33.0 µM 92% | [15]; at 100.0 µM 95%

CC[N+]1(C)CCC(O)(c2ccc(OC)cc2)C(C(=O)c2ccc(OC)cc2)C1 (stereo not drawn)
active: [9]; [17] 86% | [9]; [18] 97% | [10]; [18] 91%
inactive: [1]; at 1.2 µM -10% | [1]; at 3.7 µM -13% | [1]; at 11.0 µM -22% | [1]; at 33.0 µM -19% | [1]; at 100.0 µM -20% | [2]; at 1.2 µM -69% | [2]; at 3.7 µM -76% | [2]; at 11.0 µM -72% | [2]; at 33.0 µM -62% | [2]; at 100.0 µM -58% | [3]; at 1.2 µM -32% | [3]; at 3.7 µM -32% | [3]; at 11.0 µM -38% | [3]; at 33.0 µM -35% | [3]; at 100.0 µM -23% | [4]; at 1.2 µM -39% | [4]; at 3.7 µM -52% | [4]; at 11.0 µM -54% | [4]; at 33.0 µM -54% | [4]; at 100.0 µM -44% | [5]; at 1.2 µM -24% | [5]; at 3.7 µM -19% | [5]; [17] 24% | [5]; at 11.0 µM -37% | [5]; at 33.0 µM -21% | [5]; [18] 28% | [5]; at 50.0 µM -1.2% | [5]; at 100.0 µM -30% | [6]; at 1.2 µM -63% | [6]; at 3.7 µM -56% | [6]; [17] 7% | [6]; at 11.0 µM -69% | [6]; at 33.0 µM -61% | [6]; [18] 23% | [6]; at 50.0 µM 14.8% | [6]; at 100.0 µM -74% | [16]; at 1.2 µM 6% | [16]; at 3.7 µM 0% | [16]; at 11.0 µM -33% | [16]; at 33.0 µM -3% | [16]; at 100.0 µM -27% | [8]; at 1.2 µM -13% | [8]; at 3.7 µM -3% | [8]; at 11.0 µM -14% | [8]; at 33.0 µM -4% | [8]; at 100.0 µM -20% | [9]; at 50.0 µM 20.1% | [10]; at 1.2 µM -49% | [10]; at 3.7 µM -42% | [10]; [17] 35% | [10]; at 11.0 µM -61% | [10]; at 33.0 µM -52% | [10]; at 50.0 µM 8.55% | [10]; at 100.0 µM -68% | [11]; at 1.2 µM -21% | [11]; at 3.7 µM -15% | [11]; at 11.0 µM -14% | [11]; at 33.0 µM -16% | [11]; at 100.0 µM -22% | [12]; at 1.2 µM -78% | [12]; at 3.7 µM -64% | [12]; at 11.0 µM -16% | [12]; at 33.0 µM -55% | [12]; at 100.0 µM -62% | [13]; at 1.2 µM -10% | [13]; at 3.7 µM -37% | [13]; at 11.0 µM -49% | [13]; at 33.0 µM -44% | [13]; at 100.0 µM -50% | [14]; [17] 25% | [14]; [18] 29% | [14]; at 50.0 µM 6.75% | [15]; at 1.2 µM -7% | [15]; at 3.7 µM -17% | [15]; at 11.0 µM -13% | [15]; at 33.0 µM -23% | [15]; at 100.0 µM -23%

CC(O)=NC(Cc1ccc2ccccc2c1)C(O)=NC(Cc1ccc(Cl)cc1)C(O)=NC(Cc1c[nH]c2ccccc12)C(O)=NC(CO)C(O)=NC(Cc1ccc(O)cc1)C(O)=NC(CCCN=C(N)N)C(O)=NC(CC(C)C)C(O)=NC(CCCN=C(N)N)C(=O)N1CCCC1C(O)=NC(C)C(=N)O (stereo not drawn)
inactive: [1]; at 1.2 µM -7% | [1]; at 3.7 µM -8% | [1]; at 11.0 µM -4% | [1]; at 33.0 µM 4% | [1]; at 100.0 µM 16% | [2]; at 1.2 µM -2% | [2]; at 3.7 µM -4% | [2]; at 11.0 µM -5% | [2]; at 33.0 µM -3% | [2]; at 100.0 µM -1% | [3]; at 1.2 µM -4% | [3]; at 3.7 µM 2% | [3]; at 11.0 µM 11% | [3]; at 33.0 µM 16% | [3]; at 100.0 µM 11% | [4]; at 1.2 µM -3% | [4]; at 3.7 µM -2% | [4]; at 11.0 µM -4% | [4]; at 33.0 µM -5% | [4]; at 100.0 µM 6% | [5]; at 1.2 µM -5% | [5]; at 3.7 µM -2% | [5]; [17] -9% | [5]; at 11.0 µM 1% | [5]; at 33.0 µM 3% | [5]; [18] 16% | [5]; at 50.0 µM 18.1% | [5]; at 100.0 µM 25% | [6]; at 1.2 µM -2% | [6]; at 3.7 µM -3%
